Assay outcomes as filed in PubChem.
Only some compounds are listed: those with a hit (about 1.2% of all), similar ones and a draw of the others.
Avidin fluor = avidin bead compound fluorescence profile; Avidin beads, compound fluorescence 488/530 nm, flow cytometry; active compounds read high; fluorescence (KMESF) at 10 µM; actives 0.38% (n = 220,000); AID 1775; in the data active = fluorescence above about 47
RGS4-Gao reg = human RGS4-Galphao interaction regulation. Multiplexed bead flow cytometry, RGS4-Galphao binding; actives lie on both sides. binding response (% of control), % at 10 µM. actives 0.33% (n = 220,000); in the data active = binding response below about 49% or above about 150%; inactive = in between;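 note: fluorescent Galphao activated with aluminum fluoride binding bead-coupled RGS4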
Target sequence (P09471 whole entry, looked up): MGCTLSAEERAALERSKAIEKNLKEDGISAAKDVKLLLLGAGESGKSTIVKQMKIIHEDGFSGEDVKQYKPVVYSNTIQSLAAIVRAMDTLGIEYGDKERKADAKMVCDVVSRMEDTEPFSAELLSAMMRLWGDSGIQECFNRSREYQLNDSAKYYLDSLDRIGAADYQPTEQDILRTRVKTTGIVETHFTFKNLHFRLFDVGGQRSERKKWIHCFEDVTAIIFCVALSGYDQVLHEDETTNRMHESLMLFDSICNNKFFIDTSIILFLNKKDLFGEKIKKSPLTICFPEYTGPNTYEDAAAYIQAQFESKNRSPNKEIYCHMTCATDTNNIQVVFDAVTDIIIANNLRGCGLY
RGS16-Gao HTS = RGS16-Galphao interaction regulator (human). O15492+P09471. bead-based flow cytometry RGS16-Galphao binding, fluorescence; actives lie on both sides. binding response (% of control), % at 10 µM. actives 0.38% (n = 220,000);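 note: Galphao activated by GDP with aluminum fluoride before binding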
RGS8-Gao reg = regulators of human RGS8-Galphao interaction | multiplexed bead flow cytometry, RGS8-Galphao binding; actives lie on both sides | actives 0.34% (n = 220,000) | P09471 | response (percent of control binding), % at 10 µM | AID 1423; in the data active = response below about 60% or above about 140%; inactive = in between;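 note: Galphao activated as the GDP aluminium fluoride complex binding bead-coupled RGS8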
GSH fluor = GSH bead compound fluorescence profile; GSH beads flow cytometry, compound fluorescence 488/530 nm; active compounds read high; actives 0.25% (n = 190,000); fluorescence (KMESF) at 10 µM; AID 1776; in the data active = fluorescence above about 89;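 note: glutathione beads carrying GST-tagged Bcl family fusion proteins plus one bare bead set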
RGS7-Gao = human RGS7-Galphao interaction regulation | P09471 | Multiplexed bead flow cytometry, RGS7-Galphao binding; actives lie on both sides | binding response (% of control), % at 10 µM | actives 0.35% (n = 220,000); in the data active = binding response below about 49% or above about 150%; inconclusive = no clear call, values can overlap the other calls; inactive = in between;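 note: fluorescent Galphao held in activated GDP-AlF4 state binding bead-coupled RGS7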
RGS-Gao = RGS4-Galphao interaction regulator (human); shares compounds with RGS16-Gao HTS; multiplexed bead flow cytometry, RGS–Galpha-o binding; RGS4–Galpha-o binding response, % at 10 µM; actives 99% (n = 1,600);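 note: fluorescently labeled Galpha-o bound to GDP with aluminium fluoride binding biotinylated RGS beads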
Target sequence (P09471 whole entry, looked up): as above
Target sequence (P49798 whole entry, looked up): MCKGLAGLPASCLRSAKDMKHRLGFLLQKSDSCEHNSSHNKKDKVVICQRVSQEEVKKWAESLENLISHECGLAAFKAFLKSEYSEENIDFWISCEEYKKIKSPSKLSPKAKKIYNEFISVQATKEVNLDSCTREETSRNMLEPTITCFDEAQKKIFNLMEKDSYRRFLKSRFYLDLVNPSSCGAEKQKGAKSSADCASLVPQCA
Avidin counter = counter-screen: compounds disrupting biotin binding to avidin beads. shares compounds with RGS16-Gao HTS. streptavidin beads, fluorescein-biotin binding, flow cytometry. inhibition, % at 10 µM. 1,700 tested, under 10 active;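 active = inhibition above 50%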;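 note: median green fluorescence of gated singlet beads compared with DMSO control wells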
RGS8-Gao confirm = confirmation of regulators of human RGS8-Galphao interaction | shares compounds with RGS16-Gao HTS | bead-based flow cytometry RGS8-Galphao binding, fluorescence; actives lie on both sides | binding response (% of control), % at 10 µM | actives 3% (n = 1,700) | AID 1836; in the data active = binding response below about 72% or above about 130%; inactive = in between;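 note: Galphao activated as GDP AlF4 complex before binding bead RGS8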
RGS7-Gao single = RGS7-Galphao interaction regulation, single point confirmation; shares compounds with RGS16-Gao HTS; bead-based flow cytometry RGS7-Galphao binding; actives lie on both sides; response (percent of control binding), % at 10 µM; actives 7.8% (n = 1,700); AID 1837; in the data active = response below about 75% or above about 130%; inactive = in between;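 note: fluorescent Galphao activated with GDP and aluminum fluoride binding bead-coupled RGS7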
RGS16-Gao single = RGS16-Galphao interaction regulation, single point confirmation. shares compounds with RGS16-Gao HTS. bead-based flow cytometry, RGS16-Galphao binding; actives lie on both sides. response (% of control binding), % at 10 µM. actives 4% (n = 1,700). AID 1838; in the data active = response below about 74% or above about 130%; inactive = in between;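 note: Galphao activated as the GDP aluminium fluoride complex binding bead-coupled RGS16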
RGS4-Gao single = confirmation of regulators of human RGS4-Galphao interaction; binding response (% of control), % at 10 µM; AID 1840; RGS4-Galphao binding, multiplexed bead flow cytometry; actives lie on both sides; actives 4% (n = 1,700); shares compounds with RGS16-Gao HTS; in the data active = binding response below about 74% or above about 130%; inactive = in between
RGS19-Gao single = RGS19-Galphao interaction regulation, single point confirmation | shares compounds with RGS16-Gao HTS | bead-based flow cytometry RGS19-Galphao binding; actives lie on both sides | response (percent of control binding), % at 10 µM | actives 5% (n = 1,700) | AID 1841; in the data active = response below about 50% or above about 160%; inactive = in between
A number is an active result; – = inactive; ? = inconclusive; · = no result given; + = active, no number; [ ] = another dose, or the depositor's remark. Unless noted, the rule behind the calls is not given here.

SMILES | Avidin fluor | RGS4-Gao reg | RGS16-Gao HTS | RGS8-Gao reg | GSH fluor | RGS7-Gao | RGS-Gao | Avidin counter | RGS8-Gao confirm | RGS7-Gao single | RGS16-Gao single | RGS4-Gao single | RGS19-Gao single
Cc1cccc(NC(=O)C2Cc3ccccc3CN2C(=O)OCc2ccccc2)c1C (stereo not drawn) | – | – | 12 | – | – | – | 91 | – | – | – | – | – | –
CCC1Oc2ccccc2N(CC(=O)NCc2ccco2)C1=O (stereo not drawn) | – | – | – | – | – | – | · | · | · | · | · | · | ·
CCN1CCN(C(=O)Cn2nc(-c3ccc(Cl)cc3)ccc2=O)CC1 | – | – | – | – | – | 171[activator] | 105 | – | – | – | – | – | –
COc1ccc(N2CCN(C(=O)CN(C)S(=O)(=O)c3cc(C)ccc3OC)CC2)cc1 | – | – | – | – | – | – | · | · | · | · | · | · | ·
C/C(=N/NC(=O)c1cc(O)c(O)c(O)c1)c1ccc([N+](=O)[O-])cc1 | – | 21 | -2.4 | 8.8 | – | 6.2 | · | – | – | – | – | – | –
COC(=O)Nc1csc2c1NC(=O)CCCC2 | – | -9.2 | -4.2 | 18 | · | ? | · | – | – | – | – | – | –
Cc1cc(NC(=O)C2CCCCC2)n(-c2nc3ccccc3[nH]2)n1 | – | – | – | – | – | – | · | · | · | · | · | · | ·
CCOc1cc(N2CCCC2)ccc1[N+](=O)[O-] | – | – | – | – | – | – | · | · | · | · | · | · | ·
COc1cc(C(=O)Nc2ccc(N(C)C)cc2)cc(OC)c1OC | – | – | – | – | – | – | · | · | · | · | · | · | ·
COc1ccc(S(=O)(=O)N(CC(=O)N2CCOCC2)Cc2ccccc2)cc1 | 230 | – | – | – | – | 217.0[activator] | 119.4 | – | – | – | – | – | –
CCCCN=CC1=C(O)CC(c2ccccc2)CC1=O (stereo not drawn) | – | – | – | – | – | ? | · | · | · | · | · | · | ·
O=C(NCCN=C1NS(=O)(=O)c2ccccc21)c1ccncc1 | 72 | – | – | – | – | 163.0[activator] | 148.3 | – | – | – | – | – | –
CSc1nc(N)nc(N(C)C)n1 | – | – | – | – | · | ? | · | · | · | · | · | · | ·
S=c1[nH]nc(COc2ccccc2)n1Cc1ccccc1 | – | – | 3.7 | 50.1 | – | – | 80.3 | – | – | – | – | – | –
CCCn1c(SCC(=O)Nc2ccccc2Oc2ccccc2)n[nH]c1=O | – | – | -27.9 | – | – | – | 77.9 | – | – | – | – | – | –
Cc1ccnc2nc(C(=O)Nc3ccc(S(=O)(=O)N4CCCC4)cc3)nn12 | – | – | – | – | · | ? | · | · | · | · | · | · | ·
CCOC(=O)C1CCCN(c2c(N3CCN(c4cccc(Cl)c4)CC3)c(=O)c2=O)C1 (stereo not drawn) | – | 28.8 | 15.9 | 29.5 | – | 18.3 | · | – | – | – | – | – | –
N#Cc1cc(-c2ccccc2)cnc1Sc1ccc(Cl)cc1 | – | – | – | – | – | – | · | · | · | · | · | · | ·
COC(=O)c1cccc(NC(=O)c2onc3c2CCCC3)c1 | – | – | – | – | – | – | · | · | · | · | · | · | ·
CCC(C)NCCOCCOc1ccc(Cl)cc1Br (stereo not drawn) | – | – | – | – | – | ? | · | · | · | · | · | · | ·
CCOC(=O)c1cc(OCC(=O)NC(C)C(C)C)cc(C(=O)OCC)c1 (stereo not drawn) | – | -30.5 | -18.5 | 6.1 | – | -9.7 | · | – | – | – | – | – | –
CC(=O)c1sc(-c2ccc(F)cc2)cc1NS(=O)(=O)c1ccccc1 | – | -36.5 | -20.1 | 1.8 | · | ? | · | – | – | – | – | – | –
Cc1ccc(-c2nnn(C/C(N)=N/O)n2)cc1 | – | – | – | – | – | – | · | · | · | · | · | · | ·
Cc1ccc2nc(N(CCCN(C)C)C(=O)c3ccco3)sc2c1 | 252 | +[activator] | +[activator] | 237.2[activator] | 232 | +[activator] | · | – | – | – | – | – | –
c1ccc(-c2nnsc2-c2nc3ccccc3[nH]2)cc1 | – | – | – | 55.5 | – | – | 84.4 | – | – | – | – | – | –
SMILES | Avidin fluor | RGS4-Gao reg | RGS16-Gao HTS | RGS8-Gao reg | GSH fluor | RGS7-Gao | RGS-Gao | Avidin counter | RGS8-Gao confirm | RGS7-Gao single | RGS16-Gao single | RGS4-Gao single | RGS19-Gao single
CC(=O)Nc1ncc2c(n1)CC(c1ccco1)CC2=O (stereo not drawn) | – | – | – | – | – | – | · | · | · | · | · | · | ·
Cc1cnc(-c2nnc(N(C)C(=O)C3CCCO3)s2)cn1 (stereo not drawn) | – | – | -46.5 | – | – | – | 56.2 | – | – | – | – | – | –
COC(=O)C(NC(C)=O)(Nc1nc2ccc(S(C)(=O)=O)cc2s1)C(F)(F)F (stereo not drawn) | – | – | -17.6 | – | – | – | 97.5 | · | · | · | · | · | ·
O=C(/C=C/c1ccc(Br)o1)OCc1ccccc1 | · | · | · | · | – | · | · | – | – | – | – | – | –
C=CCNS(=O)(=O)c1cccc(C(C)=O)c1 | – | – | – | – | – | – | · | · | · | · | · | · | ·
Cc1cc(C)c(C#N)c(N)n1 | · | · | · | · | – | · | · | – | – | – | – | – | –
Cc1onc(-c2ccccc2Cl)c1C(=O)Nc1nn[nH]n1 | – | 46.6 | – | 52.7 | – | – | · | – | – | – | – | – | –
CCN(CC)S(=O)(=O)c1ccc2c(c1)nc(CCC(=O)Nc1ccc3c(c1)OCO3)n2CC | – | – | 19.5 | – | – | – | 82.3 | – | – | – | – | – | –
O=C(CSc1ccccn1)c1ccc(F)cc1 | – | – | – | – | – | – | · | · | · | · | · | · | ·
Cc1noc(C)c1COc1cccc(C(=O)OC(C)C(=O)Nc2c(C)n(C)n(-c3ccccc3)c2=O)c1 (stereo not drawn) | – | – | – | – | – | – | · | · | · | · | · | · | ·
